Measured values published in ChEMBL document CHEMBL3988442, “University of Dundee, Small-Polar-MMV Screening Library” (2021).
About 950 (1.4%) of roughly 69,000 compounds showed an effect of 50% or more. The sample holds strong results, similar compounds and a random draw of the others, so the mix is not that of the screen.

system: Mycobacterium tuberculosis; assay: Cornell M. t heat shock assay; format: functional, organism-based; set-up: dose or concentration left out as unconfirmed; further: in the data most compounds retested in dose-response had high values

SMILES | Percent Effect [%]
CCOc1ccc2c(c1)CN(Cc1nc3c(cnn3C)c(=O)[nH]1)CC2 | -1.196
O=C(NCCN1CCOCC1)c1ccn(-c2ccc3ccccn23)n1.O=C(O)C(F)(F)F | -22.38
CN1CCN(CC2CN(CC3CC3)Cc3nccn3C2)CC1.O=C(O)C(F)(F)F.O=C(O)C(F)(F)F.O=C(O)C(F)(F)F (stereo not given) | -11.65
COCCn1cc2c(n1)C(CNCc1cccc(OC)c1)OCC2.O=C(O)C(F)(F)F (stereo not given) | -15.92
CN1CCC(CNC(=O)c2ccc(O)nc2)c2ccccc21 (stereo not given) | 10.05
O=C(N[C@H]1CCCC[C@@H]1O)c1ccc2nc(-c3ccccc3)[nH]c2c1 | 0.8647
Oc1cc(C2CCCN(Cc3cccs3)C2)nc(-c2ccccn2)n1 (stereo not given) | 99.87
O=c1[nH]c(-c2ccccc2)nc2c1CCN(S(=O)(=O)N1CCCC1)C2 | 5.135
CC(C)C(=O)N1CCN(Cc2ccccn2)CC2(CC(=O)N(C)C2)C1.O=C(O)C(F)(F)F.O=C(O)C(F)(F)F (stereo not given) | -3.72
CCC(C)Oc1ccc(CNCCNS(C)(=O)=O)cc1Cl (stereo not given) | 14.23
CC(C)N(C)Cc1nnc2n1CCCN(c1ncccn1)C2.O=C(O)C(F)(F)F | 11.35
COc1ccc(C)cc1CN1CCC(c2cc3ncccc3cn2)CC1.Cl | 102.1
COc1ccc(-c2n[nH]cc2CNC2CCN(C3CC3)CC2)cc1.Cl | -33.63
CC1CN(CC(=O)N2CCCC2)CCN1c1ccc2nncn2n1 (stereo not given) | 15.46
O=C(c1ccc(-c2cccc3c2CCNC3)o1)N1CCOCC1 | 23.74
Fc1ccc(CN2CC[C@H]3O[C@@H](COCC4CCOCC4)CC[C@H]32)cc1.O=C(O)C(F)(F)F | -16.61
CN(CCC(O)c1ccccc1)Cc1nc(-c2ccccc2)no1 (stereo not given) | 28.98
COc1cc(C)sc1C(=O)NCCNc1ccccc1 | 57.16
Cc1cc(=O)[nH]c(-n2nc(C3CC3)cc2N)n1 | 101
O=C1NCCCc2[nH]c(Cc3cccc(Cl)c3)nc21 | 2.952
Cc1c(C2N3C[C@]4(C)CN2C[C@](C)(C3)C4=O)[nH]c(=O)[nH]c1=O (stereo not given in full) | 74.22
O=C(c1ccsc1)N1CC[C@H]2C[C@@H](c3nnc(C4CC4)o3)O[C@@H]2C1 | 26.95
FC(F)(F)c1ccc2nc([C@H]3CCN(C4CCOCC4)C3)[nH]c2c1 | 5.789
CC(C)c1nc(CNC2CCCN(c3cccnn3)C2)no1 (stereo not given) | -11.29

SMILES | Percent Effect [%]
O=C(O)C(F)(F)F.O=C(c1cnccn1)N1CCCC2(CCN(c3ccccn3)C2)C1 (stereo not given) | -26.38
Cc1cc(C[C@@H]2COC[C@H]2NCc2ccc(C(C)C)cc2)on1.O=C(O)CC(O)(CC(=O)O)C(=O)O | 9.353
Cc1ccnc(NC(=O)C2(n3cnnn3)CCCCC2)c1 | -14.84
CCOc1cc(CN[C@@H]2COC[C@H]2Cc2cc(C)no2)ccc1O.O=C(O)CC(O)(CC(=O)O)C(=O)O | -17.97
Cc1ncsc1CN1C[C@H](C(=O)NCC2CC2)[C@@H]2CCO[C@@H]2C1.O=C(O)C(F)(F)F | -4.533
CN1Cc2cc(F)ccc2N(CC(O)C(F)(F)F)CCC1=O (stereo not given) | 54.29
COc1ccnc(CN2CCCC(CCc3ccc(F)cc3)C2)c1OC (stereo not given) | 80.3
CCCn1c(NCCc2ccccc2)nc2c(C)nn(C)c2c1=O | 22.06
O=C(CCn1c(=O)oc2ccccc21)NCC(O)c1ccc(F)c(F)c1 (stereo not given) | 64.78
CCn1ncc2c1CCCC2NCc1ccc(C)s1 (stereo not given) | 16.54
Cc1nc(CN2C(=O)C[C@H]3[C@H]2CCN3C2CCOC2)cs1.O=C(O)C(F)(F)F (stereo not given in full) | -20.37
CC(=O)N1CCN(c2cncc(C3CCNCC3)n2)CC1.Cl | -8.785
CC(C)c1nc(-c2ccnc(N3CCNCC3)n2)no1.Cl.Cl | -7.834
Cc1ccc(N2N=C(C(=O)O)S(=O)(=O)c3cccnc32)cc1 | -6.267
Cc1cc(=O)[nH]c(-n2nc(C)c(CCC(=O)NCC(C)C)c2C)n1 | 98.01
CCn1c(C2CCCN2Cc2noc(C(C)(C)C)n2)nc2ccccc21 (stereo not given) | 50.31
COc1ccc(CN2C[C@@H](OCc3ccccn3)[C@H]3COC[C@H]32)cc1.O=C(O)C(F)(F)F.O=C(O)C(F)(F)F | -14.6
CC(=O)N(C)[C@H]1CC[C@]2(CC1)CNC(=O)c1cc(C)ccc1O2 | 5.316
Cc1nc(NC2CCCC2)cc(C2CCN2C(=O)c2ccccn2)n1 (stereo not given) | -9.873
Cc1nc(CN2C[C@@H]3CN(C(=O)c4cccn4C)C[C@@H]3C2=O)cs1.O=C(O)C(F)(F)F | -10.46
NC(=O)c1ccc(S(=O)(=O)NCCc2ccccn2)cc1 | 2.755
NC(=O)CN1CCC(c2csc(Nc3cnccn3)n2)CC1 | -13.81
O=C(NCc1ccccn1)[C@@]12CCO[C@@H]1CCN(c1ncccn1)C2 | 92.45
COC(=O)N1CCC(Nc2cccc(F)c2C(C)=O)CC1 | 5.265

SMILES | Percent Effect [%]
COc1ccccc1CCN(C)Cc1nc(N)nc(N(C)C)n1 | 10.83
CC(Cn1cccn1)NCc1nc(-c2ccccn2)no1 (stereo not given) | -7.12
CN(C)S(=O)(=O)NCc1cccnc1Oc1ccccc1 | -4.23
COc1ccc(CN2CCCC(N3CCCC3)C2)cc1Cn1cncn1 (stereo not given) | -42.58
CCc1nc(CNCC2CCCN2c2cccnn2)cs1 (stereo not given) | 0.6291
CN1CC(=O)N(c2cnn(C)c2)CC12CCN(Cc1cccnc1)C2.O=C(O)C(F)(F)F.O=C(O)C(F)(F)F.O=C(O)C(F)(F)F (stereo not given) | -54.01
Cl.NCc1cc(-c2ccccc2)n2nccc2n1 | -2.564
CC(=O)N1C[C@@H]2CN(Cc3cccnc3)CCO[C@@H]2C1.O=C(O)C(F)(F)F.O=C(O)C(F)(F)F | -47.04
O=C(O)C(F)(F)F.O=C(O)C(F)(F)F.O=C1CO[C@@H]2CN(Cc3nccs3)C[C@H]2N1Cc1ccncc1 | -20.96
CN(C)C[C@@H]1CN(C2CCN(c3ccccc3Cl)CC2)C[C@@H]1CO | -0.06241
c1ccc(-c2cc(CN3C[C@@H]4CC[C@H](C3)N(CC3CCC3)C4)on2)cc1 | 105.8
Cl.N[C@@H](Cc1ccccc1)c1nnc(S(=O)(=O)Cc2ccc(Cl)cc2)o1 | -31.2
O=C(O)C(F)(F)F.O=C1COC2(CCN(C(=O)c3ccco3)CC2)CN1Cc1ccccn1 | -21.74
O=C(O)C(F)(F)F.O=C(O)C(F)(F)F.O=C(O)C(F)(F)F.c1ccc(COC[C@H]2CC[C@H]3[C@H](CCN3Cc3ccccn3)O2)nc1 | 4.762
CCC(=O)NCC(=O)NCC1CCN(c2cc(Cl)ccc2C)C1 (stereo not given) | -4.009
O=C(O)C(F)(F)F.O=C(c1c[nH]cn1)N1CCC(F)(F)C2(CCN(c3cccc(F)c3)C2)C1 (stereo not given) | 53.67
Cc1ccc(C(=O)N2CC[C@@H]3CN(C4CCOCC4)CCO[C@@H]3C2)o1.O=C(O)C(F)(F)F | 5.788
Cc1nn(C)c(C)c1CCn1cncc1-c1ccc2c(c1)CC(C)N2C.Cl (stereo not given) | 15.02
CN(C)S(=O)(=O)c1ccc(-c2nc(C#N)c(NC3CC3)o2)o1 | 78.01
CC(=O)NCc1noc2c1CN(Cc1cccs1)CC2 | 18.13
CN1CC(=O)N(c2cnn(C)c2)CC12CCN(CC1CC1)C2.O=C(O)C(F)(F)F.O=C(O)C(F)(F)F (stereo not given) | -40.13
O=C(O)C(F)(F)F.O=C(O)C(F)(F)F.O=C(c1ccncc1)N1CC[C@@H]2CN(C3CCOCC3)CCO[C@@H]2C1 | 7.278
O=C(O)C(F)(F)F.O=C(O)C(F)(F)F.c1cnc(N2CCOC3(CCN(CC4CCCCC4)CC3)C2)nc1 | 13.11
Cn1ccnc1CNc1c(F)cccc1-n1cccn1 | 55.71

SMILES | Percent Effect [%]
O=C(O)C(F)(F)F.O=C(O)C(F)(F)F.c1ccc(CN2CCn3c(Cn4cncn4)cnc3C2)nc1 | 0.3776
O=c1[nH]c(-c2ccccn2)nc2c1CCN(S(=O)(=O)N1CCCC1)C2 | 87.3
COCCN1CCC12CCN(C(=O)c1ccc(C)nc1)C2.O=C(O)C(F)(F)F (stereo not given) | 29.56
COC(=O)CCc1c(C)nn(-c2nc(C)cc(=O)[nH]2)c1C | 103.1
Cc1cc(NC2CCN(c3ccc(F)cc3)CC2)n2nc(C)cc2n1 | 11.63
O=C(CCc1cncc(F)c1)NS(=O)(=O)c1ccc(F)cc1F | 21.56
Cl.O=C1CC2(CCNCC2)C(=O)N1c1cccc(F)c1 | -6.229
c1cnn(CCNCc2csc(-c3ccsc3)n2)c1 | 52.72
Cc1ccc(Oc2cc(F)ccc2O[C@@H]2CCC[C@@H](N)[C@H]2O)cc1 | 103.2
COCCC(=O)NC1CCN(CC2(c3cccc(F)c3)CCCC2)CC1.Cl | 23.79
CCOCC1CN(Cc2ccc(F)cc2)Cc2nn(C)cc21.O=C(O)C(F)(F)F (stereo not given) | -29.18
O=C(O)C(F)(F)F.c1cnc(N2CCOCC3(CN(Cc4cc[nH]n4)CCO3)C2)nc1 (stereo not given) | -18.22
COCCN1C[C@H]2CC[C@@H]1CN(Cc1ccc3ccccc3n1)C2 | 46.17
CCCN1C[C@H]2CC[C@@H]1CN(Cc1cccc(-n3cccn3)c1)C2 | -1.729
CN(C)C(=O)CN1CCC2(CCCN(Cc3cccn3C)C2)C1=O.O=C(O)C(F)(F)F (stereo not given) | 8.62
CSc1ccc(C(=O)N2CC(=O)N(Cc3ccccc3)CC(O)C2)cc1 (stereo not given) | 28.35
COc1cccc(-c2nc(CNCCCn3cccn3)cs2)c1 | 37.34
CCCS(=O)(=O)N1CC(=O)N(CCCc2ccccc2)CC(O)C1 (stereo not given) | -29.16
COCC(=O)N1CCC2(CC1)CC(COC)N(Cc1ccccn1)C2.O=C(O)C(F)(F)F (stereo not given) | 9.323
COCCN1CCC(C)(c2cc(O)[nH]n2)CC1 | -2.336
COCCN1CCC2(CCN(c3ncccn3)CC2)C1=O.O=C(O)C(F)(F)F | -21.42
CN(C)C(=O)[C@H]1C[C@@H]2CCN(Cc3ccoc3)C[C@@H]2O1.O=C(O)C(F)(F)F | 36.25
Cl.O=C(NC1CCCC1)C1(Cc2cc(C3CCOC3)no2)CCNCC1 (stereo not given) | 5.68
